From PubChem BioAssay
aSyn 5UTR act = Activators working through SNCA 5'UTR binding (MLPCN). alpha-synuclein 5'UTR reporter, activators screen. activity score, % (tested at 7.5 µM), hits read low. 300,000 compounds, 7.1% hits. AID 1814; in the data active means activity score below about -60%
Starred values were filed as active, the others as inactive. Only a sample is shown.

SMILES	aSyn 5UTR act
CCOC(=O)c1ccc(CNCc2ccccc2)cc1	-65.9*
COc1ccc2nc(NC(=O)c3ccc([N+](=O)[O-])o3)sc2c1	-160.7*
O=c1nc(/C=C/c2ccc(O)c(O)c2)oc2ccccc12	-159.0*
COc1ccc(C2=CC(c3sccc3C)n3nnnc3N2)cc1 (stereo not drawn)	-130.2*
Cc1ccc(/C=N/NC(=O)c2ccoc2C)o1	-137.4*
Cc1nc(-c2ccc(NC(=O)C3CCCCC3)cc2)cs1	-173.7*
Cc1nc(-c2ccc(Cl)cc2)sc1C1(C)CC(c2cccc(F)c2)=NO1 (stereo not drawn)	-67.1*
CN1CCN(c2ccc(NC(=O)c3ccc4ccccc4c3)cc2)CC1	85.3
CCCCCC(=O)N/N=C(\C)c1ccccn1	66.6
CCOC(=O)N1CCN(C(=O)CCSc2ccccc2)CC1	-108.4*
Cn1c(/C=C/c2cccc([N+](=O)[O-])c2)c([N+](=O)[O-])c(=O)n(C)c1=O	-193.9*
O=C(O)c1ccccc1-c1csc(-c2ccccc2)n1	-118.2*
N#CC1=C(N)Oc2cc(N)ccc2C1c1cccc(F)c1 (stereo not drawn)	-137.5*
CCOC(=O)c1[nH]c2ccc(OC)cc2c1NC(=O)c1ccccc1C(=O)O	-65.4*
COc1ccc(-n2c(/C=C3\C(=O)N(C)c4ccccc43)nc3ccccc3c2=O)cc1	-107.3*
COc1ccc2c(c1OC)C(=O)N1c3ccccc3SC21 (stereo not drawn)	-142.3*
Nc1cc(N)nc(SCCOc2ccccc2F)n1	-81.3*
O=C(N/N=C/c1ccc(C(F)(F)F)cc1)c1ccc(O)cc1	-85.1*
CCN(CC)S(=O)(=O)c1ccc(-c2cn3cc(Cl)ccc3n2)cc1	-91.5*
C=CCNC(=O)C1CC(=O)N(c2ccc(OCc3ccc(F)cc3)cc2)C1 (stereo not drawn)	-95.3*
O=[N+]([O-])c1cccc(N/N=C/c2cc([N+](=O)[O-])ccc2O)c1	-69.6*
Cc1cccc(Nc2ccc([N+](=O)[O-])cn2)c1	-87.2*
Cc1cc(C)c2nc(-n3nc(C)cc3N)cc(C)c2c1	-162.1*
O=C1c2cccc3c(N4CCCCC4)ccc(c23)C(=O)N1c1cccc(O)c1	-77.6*
Cc1cccc(NC(=O)Nc2cccc(F)c2)n1	-118.8*
SMILES	aSyn 5UTR act
Cc1ccc(/C=N/Nc2nc(C(C)(C)C)cs2)o1	-122.9*
Cc1ccc(-n2nc3ccc(NC(=S)NC(=O)/C=C/c4ccco4)cc3n2)cc1	-95.8*
CCN(CC)c1ccc2cc(C(N)=O)c(=N)oc2c1	-67.0*
Oc1ccc(C=Nc2ccccc2-c2nc3ccccc3[nH]2)c(O)c1	-124.7*
CCn1ncc(/C=N\NC(=O)c2csc3ccccc23)c1C	-65.7*
CSc1nc(-c2ccc(Cl)cc2)nn1C(=O)c1ccco1	-107.2*
CCc1ccc(NC(=O)C(=O)NCc2ccccn2)cc1	-144.3*
Cc1cc(C(=O)CSc2nc3ccccc3c(=O)[nH]2)c(C)n1C	-130.4*
COc1ccccc1NS(=O)(=O)c1cccc(NC(=O)c2cc3ccccc3oc2=O)c1	-113.9*
Cc1cc(Cl)ccc1OCc1cn2cccnc2n1	-123.6*
C=CCn1c(O)c(N=NC(=S)Nc2ccccc2F)c2ccccc21	67.4
O=C(NCCc1ccccc1)c1ccccc1NC(=O)C1CC=CCC1C(=O)O (stereo not drawn)	-133.3*
[O-][n+]1onc2c3ccnnc3ccc21	-118.9*
Cc1ccccc1OCc1nnc(SCC(=O)Nc2ccc3nc(SCC(=O)Nc4ccccc4)sc3c2)n1C	-70.1*
CC(C)c1ccc(NC(=O)c2cccnc2)cc1	-247.3*
COc1ccc(/C=C(/C(=O)c2cccs2)N2C=CC=CC2=C(C#N)C#N)cc1	-102.0*
COc1nc(C)ccc1-c1noc(-c2ccncc2)n1	-124.9*
CC(=O)Nc1ccc2nc(NC(=O)c3ccc([N+](=O)[O-])o3)sc2c1	-100.0*
N#Cc1cc2c(nc1SCC(=O)Nc1sc3c(c1C#N)CCC3)CCCC2	-239.9*
Cc1ccccc1-c1nc2cc(Cl)ccc2o1	-182.6*
O=C(CN1CCCCC1)Nc1scc2c1c(=O)oc1ccccc12	-134.3*
CCCCNC(=S)Nc1ccc(-c2nc3ccc(C)cc3s2)cc1	-158.7*
O=C(NCCc1ccccc1)c1c(O)c2ccccc2[nH]c1=O	-118.6*
COCOc1ccc(-c2cc(=O)c3c(OCOC)cc(OCOC)cc3o2)cc1	-125.3*
C/C(=N\NC(=O)c1ccco1)c1cc2ccccc2o1	-93.9*
SMILES	aSyn 5UTR act
c1cncc(-c2nc3c(ccc4ccccc43)[nH]2)c1	-192.6*
O=C(Nc1ccc2c(c1)Cc1ccccc1-2)c1ccco1	-160.3*
O=c1sc2ccccc2n1CCCOc1ccccc1	-137.0*
CCOC(=O)c1sc2nc(CSc3ccccc3)nc(N3CCCN(C)CC3)c2c1C	78.3
Cc1cccc(OCC(=O)Nc2cccc(O)c2)c1	-161.5*
CCN(CC)C(=S)SCC(=O)c1ccc(F)cc1	-133.1*
CC(C)CNC(=O)C1CCN(Cc2ccc(OCc3ccccc3)cc2)CC1	-95.0*
CC1Oc2cc3oc4c(O)c5c(cc4c(=O)c3c(O)c2C1(C)C)C=CC(C)(C)O5 (stereo not drawn)	-265.2*
